Screening results as filed in PubChem.
Shiga inhibitor: A qHTS for Small Molecule Inhibitors of Shiga Toxin. 290,000 compounds, 9.2% hits. Vero cells, Shiga toxin protein synthesis inhibition reporter. inhibition, % at 38.7 µM; in the data active = inhibition mostly above about 28%, no sharp cut-off; inactive = mostly below about 43%
Pf growth 48h: Primary qHTS for delayed death inhibitors of the malarial parasite plastid, 48 hour incubation; P. falciparum luciferase growth in erythrocytes, 48 h; Potency, µM (titrated, usually from 28.7 µM), hits mostly inhibitors; 310,000 compounds, 5.9% hits
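Firefly luciferase activity from engineered P. falciparum reports growth; inhibitors lower the luminescent signal. Cultures contained 2% hematocrit erythrocytes at 0.1% final parasitemia.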
CHX counter: Cycloheximide Counterscreen for Small Molecule Inhibitors of Shiga Toxin; cell reporter, cycloheximide protein synthesis inhibition counterscreen; max response, %; 300,000 compounds, 12% hits; AID 2314, 2010; in the data active = max response mostly above about 13%, no sharp cut-off; inactive = mostly below about 14%; also: read at 38.3 µM for the half of the compounds with a filed dose
AMA1 RON2 block: qHTS for Inhibitors of AMA1-RON; Towards Development of Antimalarial Drug Lead: Primary Screen; 360,000 compounds, 0.2% hits; Plasmodium falciparum AMA1 (3D7) - RON2 peptide interaction; AlphaScreen AMA1-biotinylated RON2 peptide binding; Potency, µM (series often up to 58.2 µM), hits mostly inhibitors; also: nearly all actives have a fitted effect of over 45% in size
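AMA1 (3D7) with his tag at 25 nM final met compounds first, then biotinylated RON2 peptide at 25 nM; detection used donor plus acceptor beads, 10 µg/mL apiece, read by AlphaScreen after 30 min at room temperature.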
Pf growth 96h: Primary qHTS for delayed death inhibitors of the malarial parasite plastid, 96 hour incubation. P. falciparum luciferase reporter growth, 96 h. Potency, µM (top dose mostly 28.7 µM), hits mostly inhibitors. 320,000 compounds, 6.9% hits
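Compounds incubated with erythrocytes infected by luciferase-expressing P. falciparum (2% hematocrit, 0.05% parasitemia final) for 96 hours, 37 C in 5% CO2. Growth inhibition scored as decreased luciferase luminescence.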
SARS PLpro yeast: qHTS of Yeast-based Assay for SARS-CoV PLP | S. cerevisiae expressing SARS-CoV PLpro, growth rescue | Potency, µM (highest dose often 32.9 µM), usual class: activators | 330,000 compounds, 0.19% hits; calls by dose curve; also: nearly all actives have a fitted effect of over 55% in size
Numbers stand for hits; – = inactive; ? = inconclusive; · = no result given; [ ] = dose if it differs, or a comment. In the library only some 19% were active in any assay of this set; here they are far more common. Unless noted, calls follow the shape of the dose curve; as a rule, active = well fitted curve in the direction sought with a large enough effect; inconclusive = small, poorly fitted or top-dose-only effect, or another doubt; inactive = no such curve, though single readings can be large; an effect the other way counts as inactive or inconclusive.

SMILES	Shiga inhibitor	Pf growth 48h	CHX counter	AMA1 RON2 block	Pf growth 96h	SARS PLpro yeast
CC(C)[C@H](NS(=O)(=O)c1cccc(C(F)(F)F)c1)C(=O)OCC(=O)NC(=O)NCc1ccco1	·	·	·	–	·	–
O=C(Nc1ccccc1C(=O)O)c1ccc(Br)c(S(=O)(=O)NCc2ccccc2)c1	–	–	–	–	–	–
Cc1ccc(O)c(C2=Nc3ccccc3N=C(c3ccc([N+](=O)[O-])cc3)C2)c1	–	–	25	–	?	–
Cn1cc([N+](=O)[O-])c(C(=O)NNC(=O)c2ccc([N+](=O)[O-])cc2Cl)n1	–	–	–	–	–	–
O=C(NCCCN1CCCC1=O)c1cccc(C(F)(F)F)c1	–	–	–	–	8.28µM	–
O=C1C(O)=CC(=C(c2ccccc2)c2ccccc2)c2ccccc21	·	·	·	10µM	·	·
C/C(=N\NC(=O)c1ccn(C)n1)c1ccc(NC(=O)c2cccc(F)c2)cc1	170	–	58	–	–	–
COc1ccc([C@@H]2CC=C(C(=O)O)[C@H](c3ccc(Cl)cc3)N2S(=O)(=O)c2ccc(C)cc2)cc1OC	·	?	·	–	13µM	–
COc1ccc(NS(=O)(=O)c2cccc(C(=O)NCc3ccccc3CN3CCOCC3)c2)cc1	·	·	·	–	·	·
CCOC(=O)C1CCCN(C(=O)c2cn(C)c(=O)c3cc(OC)c(OC)cc23)C1 (stereo not given)	–	–	–	–	6.6µM	–
O=c1[nH]c(=O)c2[nH]c(=S)n(-c3ccccc3)c2[nH]1	·	·	·	–	·	·
CN(C)S(=O)(=O)c1cccc(C(=O)Nc2ccccc2C(=O)NC2CC2)c1	·	·	·	–	·	–
O=C(NC1CCCCC1)c1cc(-c2ccccc2Cl)on1	137	–	45	–	–	–
COc1cc(OC)nc(C(NC(=O)C2CCN(Cc3ccc(Oc4ccccc4)cc3)CC2)c2ccc(F)cc2)n1 (stereo not given)	·	·	·	–	·	·
CC(=O)c1c(C)[nH]c(C(=O)Nc2ccc(Cl)c(S(=O)(=O)N3CCOCC3)c2)c1C	–	4.15µM	–	–	4.15µM	?
Cc1ccc(NC(=O)CS(=O)CC(=O)Nc2ccc3c(c2)OCO3)cc1Cl (stereo not given)	–	–	–	–	?	–
CCOc1ccc(N(CC(=O)Nc2cc(OC)cc(OC)c2)S(=O)(=O)c2c(C)[nH]c(=O)[nH]c2=O)cc1	–	–	–	–	–	–
Cc1ccc(C(=O)N/C(=C/c2ccco2)C(=O)NCCc2c[nH]c3ccccc23)cc1	–	?	–	–[2.32 µM]	–	–
O=C(NCc1ccc(F)cc1)C1CC(=O)N(C2CCCCC2)C1 (stereo not given)	–	–	–	–	–	–
Cc1ccc(NC(=O)c2c(O)c3ccccc3n(C)c2=O)nc1	–	–	–	–	–	–
Cc1cccc(NC(=O)COc2coc(CN3CCc4ccccc4C3)cc2=O)c1	·	8.3µM	·	–	?	–
COc1ccc(NC(=O)c2sccc2SCc2cccc(C(F)(F)F)c2)cc1	36.0	?	16.1	–	?	–
CN(C)c1ccc(C(=S)N2CCCCC2)cc1	37	–	23	–	–	–
CN1CC(c2ccccc2)C2(SC(=S)N(Cc3ccco3)C2=O)C12C(=O)Nc1ccccc12 (stereo not given)	–	12µM	–	–	·	–
NC(=O)c1ccccc1NC(=O)C1CCCO1 (stereo not given)	–	–	–	–	10µM	–
SMILES	Shiga inhibitor	Pf growth 48h	CHX counter	AMA1 RON2 block	Pf growth 96h	SARS PLpro yeast
CCCn1c(SCC(=O)N2CCN(C(C)=O)CC2)nc2sc3c(c2c1=O)CCC3	–	?	–	–	13µM	–
Cc1onc(-c2ccccc2Cl)c1C(=O)Nc1ccc(CN2CCCC2)cc1	–	?	–	–	·	–
Oc1ccccc1C1N=C(c2ccccc2)NC(c2ccccc2)=N1	–	·	–	–	1.7µM	–
Cc1ccc(CNC(=O)c2nnn(CC(=O)Nc3cc(C)cc(C)c3)c2N)cc1	–	–	–	–	2.08µM	–
C/C=C(\C)C(=O)NCCN1C2=NC[C@@H](C)N2C[C@@H]1Cc1ccc(OC)cc1	–	–	–	–	–	–
COc1ccc(Cc2nc3ccc(C(=O)N4CCC(C(N)=O)CC4)cc3o2)cc1	·	·	·	–	·	·
COC(=O)[C@@H]1CC2=CC(=O)CC[C@]2(C)[C@@]23O[C@@H]2C[C@@]2(C)[C@H](CC[C@@]24CCC(=O)O4)[C@@H]13	–	·	–	·	·	·
CC(=O)Nc1ccc(S(=O)(=O)N2CCN(CC(=O)N3CCOCC3)CC2)cc1	–	–	–	–	–	–
COc1ccccc1C(=O)Nc1sc2c(c1C#N)CCC2	·	–	12	–	–	–
CCc1ccc(N(C(=O)c2ccco2)C(C(=O)NC2CCCC2)c2cccnc2)cc1 (stereo not given)	–	?	–	–	?	–
O=S(=O)(c1ccc(Br)s1)N1CCN(c2ccccc2)CC1	–	–	–	–	?	–
O=C(Cn1nnc(-c2cccs2)n1)Nc1ccccc1C(F)(F)F	–	–	–	–	0.294µM	–
Cc1nn(-c2ccccc2)c(Cl)c1/C=N/NC(N)=O	33	–	27	–	–	–
CCOC(=O)c1ccc(NC(=S)N(CCCN2CCCCC2)Cc2ccco2)cc1	–	?	–	–	–	–
CC(C)[C@H]1COCCS(=O)(=O)N1Cc1ccccc1-c1ccc(C(C)(C)C)cc1	·	·	·	–	·	–
Cc1[nH]n(-c2ccc(Br)cc2)c(=O)c1/C=N/NC(=O)c1ccccc1	92	?	28	–	?	–
Cc1ccc(CNC(=O)C2CCC(=O)N(Cc3ccccc3F)C2)s1 (stereo not given)	–	–	31.5	–	–	–
Cc1nc2cc(F)ccc2n1C1CCN(C(=O)c2c(F)cccc2F)CC1	–	1.5µM	–	–	–	–
CN1CCN(c2ccc(NC(=O)c3ccco3)cc2Cl)CC1	–	–	47	–	–	–
Cc1ccc(-c2ccc(C(=O)O)[nH]2)cc1	–	–	–	–	6.6µM	–
CCOC(=O)C1(C)CCN1C(=O)c1ccccc1OC (stereo not given)	·	·	·	–	·	·
O=C(C1=C[C@H](C2CCCCC2)C[C@H](OCCCCO)O1)N1CCN(Cc2ccc3c(c2)OCO3)CC1	–	12µM	–	–	5.9µM	–
COc1ccc(C(C)NS(=O)(=O)Cc2ccccc2)cc1 (stereo not given)	–	–	–	–	?	–
Cc1ccc(C(C)C)c(OCC(=O)NCC(c2cccs2)N2CCOCC2)c1 (stereo not given)	·	13µM	·	–	10µM	–
